Hits are enriched below; roughly 0.9% of the tested compounds scored in any of these assays.
PPARg SRC-1 ag: agonists of human PPARgamma SRC-1 coactivator recruitment | PPARgamma-SRC-1 coactivator recruitment biochemical assay | activation, % at 8 µM | P37231 | hit rate 0.41% among 200,000 | AID 631; in the data active = activation above about 19%;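 note: 0% = DMSO and 100% = reference agonist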
PPARg SRC-2 ag: PPARgamma-driven SRC-2 recruitment agonism; P37231; PPARgamma LBD-SRC-2 recruitment, biochemical; activation, % at 8 µM; hit rate 0.34% among 200,000; AID 1032;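 note: 0% = vehicle and 100% = reference agonist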
SRC2 TRFRET art: counter-screen for PPARgamma SRC-2 recruitment agonists: TR-FRET artefact. TR-FRET ratio at 8 µM. stronger effect = higher value. hit rate 0.4% among 200,000; in the data active = TR-FRET ratio above about 2000
PPARg SRC-3 ag: PPARgamma-driven SRC-3 recruitment agonism | AID 731 | hit rate 0.26% among 200,000 | biochemical PPARgamma/SRC-3 coactivator recruitment assay | P37231 | activation, % at 8 µM; in the data active = activation above about 23%;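 note: 0% = DMSO and 100% = reference agonist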
SRC1 TRFRET art: flags TR-FRET format artefacts in PPARgamma SRC-1 recruitment agonist screen; TR-FRET detection artefact counter-screen, emission ratio; stronger effect = higher value; TR-FRET ratio at 8 µM; hit rate 0.34% among 99,000; AID 1051; in the data active = TR-FRET ratio above about 2300
SRC3 TRFRET art: counter-screen for PPARgamma SRC-3 recruitment agonists: TR-FRET artefact; PPARgamma/SRC-3 format; stronger effect = higher value; TR-FRET ratio at 8 µM; hit rate 0.39% among 99,000; AID 1048; in the data active = TR-FRET ratio above about 2000
PPARg SRC2 ag: human PPARgamma SRC-2 recruitment agonism, confirmation. hit rate 52% among 790. activation, % at 8 µM. shares compounds with PPARg SRC-3 ag. biochemical SRC-2 recruitment by PPARgamma;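 note: 0% = vehicle alone and 100% = reference agonist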
PPARg SRC1 ag: confirmation of agonists of SRC-1 recruitment by human PPARgamma. shares compounds with PPARg SRC-3 ag. PPARgamma–SRC-1 coactivator recruitment biochemical assay. activation, % at 8 µM. hit rate 43% among 790. AID 1300; in the data active = activation above about 20%;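 note: 0% = vehicle wells and 100% = reference agonist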
PPARg SRC3 conf: human PPARgamma SRC-3 recruitment agonism, confirmation; shares compounds with PPARg SRC-3 ag; hit rate 29% among 790; biochemical PPARgamma-SRC-3 coactivator recruitment, agonist mode; activation, % at 8 µM; in the data active = activation above about 24%;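 note: 0% = vehicle wells and 100% = reference agonist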
The depositor's hits bear a star; . = not tested or not shown. Cut-off read from the data, not from the text of the source, unless noted: active = activation above about 22%; inactive = the rest.

SMILES	PPARg SRC-1 ag	PPARg SRC-2 ag	SRC2 TRFRET art	PPARg SRC-3 ag	SRC1 TRFRET art	SRC3 TRFRET art	PPARg SRC2 ag	PPARg SRC1 ag	PPARg SRC3 conf
Cc1cc2cc(CNS(=O)(=O)c3ccc4ccccc4c3)ccc2n1C	18	21	3303*	38*	.	.	104*	79*	65*
CC(=O)Nc1ccc(NC(=O)CC2Nc3cccc4cccc(c34)NC2=O)cc1 (stereo not given)	6	11	1572	26*	.	.	10	12	7
C#CCn1c(=NC(=O)c2sc3ccccc3c2Cl)sc2cc(S(N)(=O)=O)ccc21	13	33*	2057*	16	2366*	2062*	33*	22*	15
O=S(=O)(Nc1ccc(Cl)cc1)c1ccc(N2CCOCC2)c(NC(=S)NCCN2CCOCC2)c1	7	4	1522	3	1689	1769	.	.	.
CC(C)(C)c1ccc(OCCCC(=O)N2CCOCC2)cc1	-3	2	1540	1	1643	1487	.	.	.
N#Cc1ccccc1CSc1ccc(-c2nc3ccccc3[nH]2)cn1	22*	33*	1850	26*	.	.	35*	23*	22
Cc1ccccc1N=C1c2ccccc2C(=O)C1[N+](=O)[O-] (stereo not given)	5	2	1783	1	1619	1424	.	.	.
CCOCCCNC(=O)/C(C#N)=C/c1ccc(Cl)c([N+](=O)[O-])c1	16	11	1826	30*	1865	1683	10	19	20
CS(=O)(=O)c1nc(-c2ccc(Br)cc2)cc(-c2ccccc2)c1C#N	53*	7	2843*	111*	.	.	66*	49*	39*
O=C(CCC(=O)N/N=C/c1cc(Cl)cc(Cl)c1O)NCc1ccccc1	2	-1	1420	2	1767	1495	.	.	.
O=C(Nc1ccc(Cl)cc1)/C(=C/c1ccc([N+](=O)[O-])cc1)c1nc2ccccc2s1	2	0	1434	-1	1464	1462	.	.	.
COC(=O)c1cc2c(C)cc3ccc(C)cn3c-2c1C(=O)OC	26*	41*	2394*	47*	.	.	12	9	5
Brc1ccc(-c2nc3ccccc3s2)s1	71*	63*	3008*	93*	.	.	89*	66*	59*
Cc1nc2cc(C(=O)O)ccc2n1-c1ccc(F)cc1F	0	6	1608	6	.	.	.	.	.
COCCCNC(=O)CSc1c2c(nc3ccc(Cl)cc13)CCCC2	31*	28*	1928	19	2727*	2277*	19	13	11
COC(=O)C1CCN(CC(=O)NC(=O)NC2CCCCC2)CC1	-4	4	1569	-6	1633	1560	.	.	.
Cc1ccc(-n2c(Cl)c(Cl)nc(Cl)c2=O)cc1	-9	-3	1615	2	1611	1619	.	.	.
Cn1c(=O)cc(SCC(=O)NCC2COc3ccccc3O2)c2ccccc21 (stereo not given)	4	15	1878	12	.	.	.	.	.
Cc1ccc(CNC(=O)CSc2c3c(nc4ccc(Cl)cc24)CCCC3)o1	13	16	1885	19	.	.	.	.	.
CCc1cc(C(=O)O)c(NC(=O)c2cc(OC)c(OC)c(OC)c2)s1	-5	2	1588	-1	1681	1708	.	.	.
CSc1nc(N)nc(SCC(=O)C23CC4CC(CC(C4)C2)C3)c1C#N	2	4	1593	13	.	.	.	.	.
COC(=O)c1[nH]c2cc(OC)ccc2c1N	11	14	1621	28*	.	.	17	7	10
Cc1cc(NC(=O)CSc2nc3cc(Cl)ccc3s2)no1	0	3	1623	19	.	.	.	.	.
CCCCNC(=S)Nc1ccccc1Cc1ccccc1	5	3	1511	4	1788	1605	.	.	.
CS(=O)(=O)N(CC(=O)NCc1ccco1)c1cccc([N+](=O)[O-])c1	9	0	1442	1	1925	1379	.	.	.
SMILES	PPARg SRC-1 ag	PPARg SRC-2 ag	SRC2 TRFRET art	PPARg SRC-3 ag	SRC1 TRFRET art	SRC3 TRFRET art	PPARg SRC2 ag	PPARg SRC1 ag	PPARg SRC3 conf
O=C(CSc1ncnc2c1oc1ccccc12)NC1CCCCC1	64*	24*	2101*	33*	.	.	49*	37*	32*
CSc1nc2sc3c(c2c(=O)[nH]1)CCCC3	0	3	1485	3	.	.	.	.	.
O=C(O)c1cc(-c2cccnc2)nc2ccc(Br)cc12	25*	16	1853	13	2326*	2133*	14	6	10
Cc1ccc(-c2ccc(C3C(C#N)=C(N)Oc4n[nH]c(C)c43)o2)cc1 (stereo not given)	-1	-8	1479	14	.	.	.	.	.
COc1ccc2[nH]cc(CCNS(=O)(=O)Cc3ccccc3)c2c1	-1	2	1341	4	1535	1565	.	.	.
CS(=O)(=O)c1ccc(C(=O)Nc2ccc(N3CCCCC3)cc2)c(Cl)c1	12	0	1563	1	1810	1280	.	.	.
COc1ccccc1/C=C/C1=NC(=C\C=C/c2ccccc2)/C(=O)O1	16	12	1610	41*	1863	1622	6	5	12
O=S(=O)(/N=C(\c1ccccc1F)N1CCCCC1)c1ccccc1	1	1	1547	-5	1626	1295	.	.	.
Cc1cc(C(=O)OCC(=O)c2ccc(Br)s2)no1	65*	90*	2269*	123*	.	.	54*	34*	39*
CCOC(=O)c1ccc2c(c1)n(CC)c(C)[n+]2CC	7	10	1523	6	1873	1660	.	.	.
COC(=O)c1sc(NC(=O)CSc2nnc(C(C)C)n2C)nc1C	19*	14	1715	10	.	.	0	0	0
COC(=O)c1cc2c(C)c(C)c3ccccn3c-2c1C(=O)OC	18	32*	2102*	35*	.	.	7	7	4
O=C(Nc1nc(-c2ccc(S(=O)(=O)N3CCCCCC3)cc2)cs1)c1ccccc1	21*	15	2426*	8	.	.	52*	39*	33*
O=[N+]([O-])c1cc(C(F)(F)F)cc([N+](=O)[O-])c1N1CCCNCC1	-2	3	1513	4	2029	1621	.	.	.
CC1N(C)c2cccc3cccc(c23)N1C	13	25*	1457	11	.	.	24*	17	13
